The inhibition is the relative decrease from the control value, in per cent.

In all, about 300,000 compounds went through this assay and about 2,500 (0.83%) were called active. No stated cut-off is given here; in the data, active means inhibition above about 60%; inconclusive means no clear call, values can overlap the other calls; inactive means below that. The full list was thinned out, with actives kept by preference.

This assay in a line: MLPCN primary screen, SNCA 5' untranslated region (AID 1813).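 Further: H4 neuroglioblastoma cells stably carrying SNCA 5'UTR luciferase fusion; 0% = DMSO wells and 100% = positive control.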 To be noted: alpha-synuclein 5'UTR reporter, inhibitor activity; hits give high values; tested at 7.5 µM.
As to `COc1ccc(NC(=O)CN(C)C(=O)Cc2coc3cc(C)c(C)cc23)cc1`, the inhibition is 6.29% (inactive).
Next, `CC(N)C12CC3CC(CC(O)(C3)C1)C2` (stereo not given): 11.6% (inactive).
To `Cc1ccc(C(=O)NCCNC(=O)c2cnccn2)cc1` belongs -3.06% (inactive).
To `Cc1ccc2nc(-c3ccncc3)cc(C(=O)Nc3ccc4c(c3)OCCO4)c2c1` belongs 47.2% (inactive); to `CCCC1=Nc2cc(C(=O)NCc3ccco3)ccc2Sc2ccccc21`, 87.6% (active).
Turning to `O=c1c2cc(-c3ccccc3)sc2nc2n1N=C(c1cccs1)CS2`, the inhibition was -105% (inactive).
Next, `COc1ccc2c(c1)CCNC2Cc1ccc(OC)c(O)c1` (stereo not given): 11.8% (inactive); `CN(C)c1nc(N)nc(CSc2nnnn2-c2cccc3ccccc23)n1`: 68.9% (active); `O=C(Cc1ccc(-n2c(=O)c3sccc3n(Cc3ccc(F)cc3)c2=O)cc1)NCc1ccco1`: 11.3% (inactive).
As for `CCCCCn1c(=O)c(C(=O)OCC)c(Cl)c2ccccc21`, the inhibition was 92.6% (active).
On to `COc1ccc(/C=C/C(=O)Nc2ccc(C)cc2)cc1S(=O)(=O)N1CCOCC1`, for which the inhibition was -60% (inactive).
Next, `Nc1ccc2nn(-c3ccc(Cl)cc3)nc2c1`: -27.3% (inactive).
Next, `CCOC(=O)C1=C(c2ccc(OC)cc2)C(=O)c2ccccc2C1=O`: -17.2% (inactive); `Cc1nnc(N/N=C/c2ccccn2)[nH]c1=O`: 117% (active).
For `O=[N+]([O-])c1ccc2[nH]c3c(c2c1)CCCC3O` (stereo not given), the inhibition was 10.7% (inactive).
To `O=C(NN1C(=O)C2C(C1=O)C1C=CC2C12CC2)c1ccccc1Cl` (stereo not given) belongs 12.2% (inactive); to `CN(C)CCCN(C(=O)c1ccc(S(=O)(=O)N2CCCc3ccccc32)cc1)c1nc2ccc(F)cc2s1`, 74.2% (active).
Regarding `Cc1cc(OC(=O)c2ccc(OC(C)C)cc2)c([N+](=O)[O-])c(=O)[nH]1`, the inhibition was -3.29% (inactive).
Next, `Cc1cccc(-[n+]2c(-c3cccc(Br)c3)[nH]c3nc4ccccc4nc32)c1`: 73.9% (active); `CCCc1cc(=O)[nH]c(SCC(=O)c2cc(C)n(CCC)c2C)n1`: 23.4% (inactive).
Take `C=CCn1c(CCNC(=O)c2ccccc2F)nnc1SCC(=O)Nc1ccc(OC)cc1`: the inhibition was -21.5% (inactive).
To `CCCCCN(C(=O)NC(=O)Nc1ccccc1C)S(C)(=O)=O` belongs -36.2% (inactive).
To `Cc1cc(Oc2ccc(Cl)cc2)nc(SCC(=O)c2ccccc2)n1` belongs 27.8% (inactive).
Take `COc1cc(SC)ccc1C(=O)Nc1cc(C)ccn1`: the inhibition is -8.42% (inactive).
To `Cc1ccc(CN2CCN(Cc3ccc4ncccc4c3)CC2CCO)cc1` (stereo not given) belongs -3.25% (inactive).
Next, `CCCCCN(C(=O)NC(=O)Nc1cccc(C)c1C)S(C)(=O)=O`: -23.1% (inactive).
Next, `COc1cccc(/C=C2\C=C(c3ccc(C)cc3)OC2=O)c1OC(C)=O`: -65.8% (inactive).
Consider `Cc1ccccc1NC(=O)CCNS(=O)(=O)c1ccc2[nH]c(=O)oc2c1`, for which the inhibition was 6.01% (inactive).
Next, `Oc1ccc(Br)cc1/C=N/Nc1ccccn1`: 66.4% (active); `Cc1ccc(/C=C2\SC(=S)N(CCC(=O)Nc3ccc(O)cc3)C2=O)cc1`: 0.184% (inactive); `Cc1ccc(-c2nc(-c3ccncc3)no2)c(C)c1`: -108% (inactive).
Next, `CC(C)C[C@H](CO)Nc1nc(N(C)c2cccc(Cl)c2)c2ncn(C(C)C)c2n1`: 24.9% (inactive); `Cc1ccc(Nc2nc(Cl)c(C=O)s2)cc1`: -26.4% (inactive).
Next, `CC(C)[C@H](NC(=O)N1CCn2c1nc1ccccc12)C(=O)NC1CC1`: -11.1% (inactive).
For the compound `O=C1CCCN2N=C(SCC(=O)Nc3ccc(Br)cc3)SC2=N1`, the inhibition is 10.7% (inactive).
To `COc1ccc(C(=O)C2CCCN(S(=O)(=O)c3cccc(C)c3)C2)c(C)c1` (stereo not given) belongs -3.32% (inactive).
Next, `CCOC(=O)c1ccccc1C(=O)N1CCOCCOCCOCC1`: 7.43% (inactive); `COc1ccc(/C=C/C(=O)Nc2ccc(C34CC5CC(CC(O)(C5)C3)C4)cc2)cc1OC`: 76.5% (active).
Next, `CC1(C(=O)N/N=C/c2cc3c(cc2Br)OCO3)CC1(Br)Br` (stereo not given): 4.98% (inactive).
For `C/C(=N\NC(=O)Cc1ccc(F)cc1)c1ccc(F)cc1`, the inhibition was 20.6% (inactive).
To `CC(=O)Cc1nsc(NC(=O)c2ccc(Cl)cc2Cl)n1` belongs -9.27% (inactive).
In the case of `Cc1cccc(N2CCN(S(=O)(=O)c3ccc4[nH]c(=O)c(=O)[nH]c4c3)CC2C)c1` (stereo not given), the inhibition was 3.92% (inactive).
Next, `O=C(CCCO)N/N=C/c1cc(Br)ccc1O`: -18.4% (inactive); `Cc1ccsc1C(=O)OCC(=O)c1cc(C)n(CC2CCCO2)c1C` (stereo not given): 79.6% (active); `CCOC(=O)N1CCN(S(=O)(=O)c2ccc(OC)cc2)CC1`: 4.08% (inactive).
Next, `O=C(O)CCn1c(SCc2cc(=O)n3ccccc3n2)nc2ccsc2c1=O`: -7.14% (inactive); `COc1ccc(CC(=O)N/N=C(\C)c2ccccn2)cc1`: 77.7% (active); `O=S(=O)(c1ccc(-c2ccccc2)cc1)N1CCCC1`: 1.66% (inactive).
As to `CN1C(=O)[C@H]2[C@@H](C3CC3)N3C(=O)CN(Cc4ccccc4)C(=O)[C@@]3(C)[C@H]2C1=O`, the inhibition was -12.7% (inactive).
To `Cc1ccc(S(=O)(=O)N2CCCCC2)cc1C(=O)N(C)CC(=O)Nc1cccc(F)c1` belongs 11% (inactive).
To `COc1ccc(/C=C/c2noc(-c3ccccc3OC(C)=O)n2)cc1` belongs -34.8% (inactive).
To `CC1CCCN(S(=O)(=O)c2ccc(C(=O)Nc3nnc(-c4ccncc4)o3)cc2)C1` (stereo not given) belongs -13.6% (inactive).
For `Cc1ccc(S(=O)(=O)CCC(=O)Nc2nnc(CC(C)C)s2)cc1`, the inhibition is -17% (inactive).
Next, `CCN(CC)S(=O)(=O)c1ccc(N2CCCC2)c(NS(=O)(=O)c2cccs2)c1`: -11.1% (inactive); `CCCN(CC(=O)Nc1ccc(OC)c(OC)c1)CC(=O)Nc1ccc(F)c(F)c1F`: 3.66% (inactive).
Next, `CCn1c(-c2cccnc2Cl)nc2cc(C)c(C)cc21`: 24.4% (inactive); `CCOC(=O)c1c(C)[nH]c2c1-c1ccccc1C(=O)C2=O`: 99.5% (active).
Next, `CC(C)CCn1c(=O)c2c(nc3n2CCCN3Cc2ccccc2)n(C)c1=O`: 23.1% (inactive); `CN(C(=O)c1cc2c(=O)n3ccccc3nc2s1)C1CCCCC1`: -42.4% (inactive).
Consider `CCC(C(=O)OC)n1cnc2c(oc3ccccc32)c1=O` (stereo not given), for which the inhibition is 16.1% (inactive).
To `O=C(NCCCCCCCCCNC(=O)C(F)(F)F)C(F)(F)F` belongs 9.8% (inactive).
To `Cc1cc(C(F)F)nn1CC(=O)NC1CCCCCC1` belongs -7.74% (inactive); to `CCN(CC)CCN(C(=O)c1ccc(S(=O)(=O)N2CCOCC2)cc1)c1nc2cc3c(cc2s1)OCCO3`, -15.5% (inactive).
Next, `CCCCCc1ccc(-c2ccc(C(=O)O)cc2)nc1`: -19.1% (inactive).
As to `CCOC(=O)CSC1=C(C#N)C(c2ccco2)C(C(=O)OCc2ccccc2)=C(C)N1` (stereo not given), the inhibition was 10.5% (inactive).
Next, `COc1ccc(S(=O)(=O)NCC(c2ccc(C)cc2)N2CCN(C)CC2)cc1OC` (stereo not given): -8.67% (inactive); `CCOC(=O)c1c(C)[nH]c(C)c1S(=O)(=O)NCCCc1ccco1`: 0.398% (inactive); `COc1ccc2c(c1)CCc1cn3ncc(C#N)c3nc1-2`: 68.1% (active).
For `FC(F)(F)c1cnc(Oc2ccccc2-c2nnc(-c3ccc(Cl)cc3)o2)c(Cl)c1`, the inhibition was -1.16% (inactive).
For the compound `Cc1cc(NC(=O)CN2CCCC(C)C2)n(-c2nc3ccccc3s2)n1` (stereo not given), the inhibition was 27.7% (inactive).
Next, `COC(=O)c1c(NC(=O)COc2ccc(Cl)cc2Cl)sc2c1CC(C)(C)NC2(C)C`: 102% (active); `CCCOC1CCCN(C(=O)c2cc(COc3cncc(Cl)c3)on2)C1` (stereo not given): -219% (inactive).
Next, `Cc1onc(-c2ccccc2Cl)c1C(=O)OCC(=O)c1ccccc1`: 12.5% (inactive).
`CCC(=O)Nc1nc2ccccc2n1Cc1ccccc1C`: the inhibition is 65.5% (active).
To `CCCCN(C)CCNC(=O)CSCc1ccc(C)cc1` belongs 0.318% (inactive); to `C/C(=N\NC(=O)Cc1ccc(Cl)cc1)c1ccccn1`, 85.6% (active).
For `OCCC1CN(Cc2ccc3nsnc3c2)CCN1C1CCCCC1` (stereo not given), the inhibition was -4.85% (inactive).
Next, `COc1ccc(CN2CCC(n3nccc3NC(=O)CCCc3ccccc3)CC2)cc1C`: 23.5% (inactive); `Cc1nc(-c2nnc(SCC(=O)Nc3cc(C(F)(F)F)cc(C(F)(F)F)c3)n2C)cs1`: 15.6% (inactive); `CC12CCC(C(=O)N(NC(=O)c3ccccc3O)C1=O)C2(C)C` (stereo not given): 67.6% (active).
To `Cn1c(N)c(C(=O)COC(=O)c2ccccc2NCc2ccco2)c(=O)n(C)c1=O` belongs 6.96% (inactive); to `O=C1CCC([N+](=O)[O-])C(c2ccccc2Br)N1` (stereo not given), 0.315% (inactive); to `Cc1ccc(OCC(=O)Nc2ccccc2Sc2ccc(Cl)cc2)c([N+](=O)[O-])n1`, 4.28% (inactive).
As to `O=C(c1ccc(F)cc1)N1CCC(n2nnc3ccccc32)CC1`, the inhibition was 6.11% (inactive).
To `N#Cc1cnn2cc(CCN3CCOCC3)c(-c3ccc(F)cc3)nc12` belongs 17% (inactive); to `Cc1ccc(C(NC(=O)N2CCCC2)C(Cl)(Cl)Cl)cc1F` (stereo not given), 25.2% (inactive); to `CCCOc1ccc(C(=O)C(CCC(CNCC)C(=O)c2ccc(OCCC)cc2)CNCC)cc1` (stereo not given), 107% (active).
Next, `O=C(CN1CCOCC1)Nc1cccc([N+](=O)[O-])c1`: 1.99% (inactive); `Cc1ccc(NC(=O)OCc2cncs2)cc1`: -112% (inactive).
As for `O=[N+]([O-])/C=C/c1ccc2c(ccn2Cc2ccccc2)c1`, the inhibition was 84.5% (active).
To `CCOc1ccc(CC(=O)NCCS(=O)(=O)N2CCN(c3ccccc3)CC2)cc1` belongs 13.9% (inactive).
Next, `O=C(NCC(=O)N(c1ccccc1)C(C(=O)NCC1CCCO1)c1ccccc1)c1cccs1` (stereo not given): 15.4% (inactive).
Turning to `CCOc1ccccc1NC(=O)Cn1nnc(C(=O)NCc2cccs2)c1N`, the inhibition was 84.9% (active).
For the compound `CCCCCc1ccc(-c2ccc(OCC)cc2)nc1`, the inhibition is 79.7% (active).
To `CN(CC(=O)O)S(=O)(=O)c1ccc2oc3ccccc3c2c1` belongs -11.7% (inactive).

Source of the values: PubChem BioAssay AID1813 (Broad Institute, 2009).
